Assay results: PubChem BioAssay (NCATS)
Results filed as inconclusive are left out. The source made the active and inactive calls. Calls follow the shape of the dose curve; as a rule, active = well fitted curve in the direction sought with a large enough effect; inconclusive = small, poorly fitted or top-dose-only effect, or another doubt; inactive = no such curve, though single readings can be large; an effect the other way counts as inactive or inconclusive. Starred links: 1 amine or outer side, 2 acyl side, 3 side chain; linkers in the order of their positions; H or OH if unused. Positions of bridges follow the written chain, without caps; N, C: chain ends. Non-standard residues stand in square brackets, D forms with d. Residues, ends and D or L forms follow the SMILES beside them. Chains are numbered I, II in the order given. Actinocin(9to1) = Cc1c2oc3c(C)ccc(C(=O)[*:1])c3nc-2c(C(=O)[*:2])c(N)c1=O; NMeV = CN[CH](C(=O)O)C(C)C; Sar = CNCC(=O)O

Assays:
[1] = P-glycoprotein substrates identified in KB-8-5-11 adenocarcinoma cell line, qHTS therapeutic library screen (AID 1346987); also: nearly all actives have a fitted effect of over 65% in size
In short: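 Steps: plate 500 KB-8-5-11 cells/well in DMEM + 10% FCS (colchicine removed); pin compounds in dose-response; incubate 72 h, 37 degree C, 5% CO2; add CellTiter-Glo, 5 min; read luminescence.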

[2] = qHTS of pediatric cancer cell lines to identify multiple opportunities for drug repurposing: Primary screen for TC32 cells (AID 1347089); also: nearly all actives have a fitted effect of over 60% in size
In short: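 Measured quantity: luminescence from CellTiter-Glo, reflecting metabolically active TC32 cells following 48 h of compound. Curves came straight from multi-point titrations, with 8 or 11 points in primary and 11 in confirmatory screening.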

[3] = qHTS of pediatric cancer cell lines to identify multiple opportunities for drug repurposing: Primary screen for SK-N-MC cells (AID 1347093)
In short: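 Metabolically active cells were quantified by ATP-dependent luminescence (CellTiter-Glo, 15 min at room temperature) following 48 h treatment. Cells had been plated at 500-1,000 per well and settled for 5 h beforehand.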

[4] = qHTS of pediatric cancer cell lines to identify multiple opportunities for drug repurposing: Primary screen for BT-37 cells (AID 1347094)
In short: (§1)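 Cells seeded at 500-1,000 cells/well in growth media, rested 5 hours at 37 degrees C, 5% CO2, then dosed; MIPE compounds at 11-point (from 0.78 nM) and NPC at 8-point (from 0.59 nM) final concentrations. Viability by CellTiter-Glo luminescence after 48 hours.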

[5] = qHTS of pediatric cancer cell lines to identify multiple opportunities for drug repurposing: Primary screen for Saos-2 cells (AID 1347097); also: nearly all actives have a fitted effect of over 40% in size
In short: as §1

[6] = qHTS of pediatric cancer cell lines to identify multiple opportunities for drug repurposing: Primary screen for SK-N-SH cells (AID 1347098); also: nearly all actives have a fitted effect of over 65% in size
In short: (§2)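 Cells (500-1,000/well) rested 5 h, then received compounds for 48 h; metabolically active cells were measured by CellTiter-Glo luminescence. Final concentrations spanned up to 46 µM (MIPE, 11-point) or 0.59 nM-46 µM (NPC, 8-point) in primary screens, 11-point in follow-ups.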

[7] = qHTS of pediatric cancer cell lines to identify multiple opportunities for drug repurposing: Primary screen for BT-12 cells (AID 1347101); also: nearly all actives have a fitted effect of over 25% in size
In short: as §2

[8] = qHTS of pediatric cancer cell lines to identify multiple opportunities for drug repurposing: Primary screen for Rh18 cells (AID 1347102); also: nearly all actives have a fitted effect of over 65% in size
In short: as §2

[9] = qHTS of pediatric cancer cell lines to identify multiple opportunities for drug repurposing: Primary screen for DAOY cells (AID 1347090); also: nearly all actives have a fitted effect of over 55% in size
In short: (§3)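 Cell viability, CellTiter-Glo luminescence; 500-1,000 cells/well, 8- or 11-point titration, 48 h compound exposure at 37 degrees C, 5% CO2. Controls: DMSO neutral, bortezomib 2.3 µM final as positive.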

[10] = qHTS of pediatric cancer cell lines to identify multiple opportunities for drug repurposing: Primary screen for A673 cells (AID 1347092); also: nearly all actives have a fitted effect of over 45% in size
In short: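 Cells are plated, rested 5 h, dosed by pintool, incubated 48 h, then lysed with CellTiter-Glo and read by luminescence. DMSO is the neutral control; bortezomib at 2.3 uM final is the positive control.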

[11] = qHTS of pediatric cancer cell lines to identify multiple opportunities for drug repurposing: Primary screen for NB-EBc1 cells (AID 1347095)
In short: as §1

[12] = qHTS of pediatric cancer cell lines to identify multiple opportunities for drug repurposing: Primary screen for NB1643 cells (AID 1347099); also: nearly all actives have a fitted effect of over 50% in size
In short: as §1

[13] = qHTS of pediatric cancer cell lines to identify multiple opportunities for drug repurposing: Primary screen for LAN-5 cells (AID 1347100)
In short: as §2

[14] = qHTS of pediatric cancer cell lines to identify multiple opportunities for drug repurposing: Primary screen for SJ-GBM2 cells (AID 1347091)
In short: as §3

[15] = qHTS of pediatric cancer cell lines to identify multiple opportunities for drug repurposing: Primary screen for U-2 OS cells (AID 1347096); also: nearly all actives have a fitted effect of over 50% in size
In short: as §2

[16] = NS1 protein of Zika virus - qHTS assay to identify small molecule inhibitors in human HEK 293 cells (AID 1347053); also: nearly all actives have a fitted effect of over 55% in size
In short: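 HEK 293 cells pretreated with compound for 1 h, then infected with ZIKV MR766 (MOI 0.5) for 24 h at 37 C. NS1 detected by TR-FRET with two anti-NS1 antibodies; normalized to uninfected (0%) and infected (100%) wells.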
Potency is read from the fitted curve at half-maximal effect.

SMILES | Potency [1] | Potency [2] | Potency [3] | Potency [4] | Potency [5] | Potency [6] | Potency [7] | Potency [8] | Potency [9] | Potency [10] | Potency [11] | Potency [12] | Potency [13] | Potency [14] | Potency [15] | Potency [16]
CCOC(=O)[C@@H](N)Cc1ccc(-c2cc(O[C@H](c3ccc(Cl)cc3-n3ccc(C)n3)C(F)(F)F)nc(N)n2)cc1 | inactive | inactive | 16.6 µM (active) | 27.3 µM (active) | 18.7 µM (active) | inactive | 30.6 µM (active) | 23.5 µM (active) |  |  |  |  |  |  |  | 
CS(=O)(=O)N1CCc2c(-c3cnc(N)nc3)nc(N3CCOCC3)nc21 | 1.3 µM (active) |  | 0.0372 µM (active) |  | 0.935 µM (active) |  |  | 0.372 µM (active) | 0.469 µM (active) | 0.935 µM (active) | 0.235 µM (active) | 0.469 µM (active) | 0.332 µM (active) |  |  | 
Cn1cc(-c2cnn3c(N)c(Br)c([C@H]4CCCNC4)nc23)cn1 | inactive |  | 0.0935 µM (active) | 0.685 µM (active) |  | 17.1 µM (active) |  |  |  | 0.059 µM (active) | 0.264 µM (active) | 1.32 µM (active) | 0.743 µM (active) | 0.235 µM (active) |  | 
Cc1c2oc3c(C)ccc(C(=O)NC4C(=O)NC(C(C)C)C(=O)N5CCCC5C(=O)N(C)CC(=O)N(C)C(C(C)C)C(=O)OC4C)c3nc-2c(C(=O)NC2C(=O)NC(C(C)C)C(=O)N3CCCC3C(=O)N(C)CC(=O)N(C)C(C(C)C)C(=O)OC2C)c(N)c1=O (stereo unspecified) (I: TVP[Sar][NMeV] / II: TVP[Sar][NMeV]; ester I:1-I:C, II:1-II:C; linker I:N-II:N via Actinocin(9to1); configuration not given here) | 0.187 µM (active) | 0.523 µM (active) | 0.001 µM (active) | 0.001 µM (active) |  | 0.001 µM (active) | 0.001 µM (active) | 1.87 µM (active) |  |  | inactive |  |  |  | 0.001 µM (active) | 
Cc1coc2c1C(=O)C(=O)c1c-2ccc2c(C)cccc12 | inactive |  | inactive |  |  | inactive |  |  | inactive | inactive |  | inactive | inactive |  | inactive | 
CCCCCN=C(N)NN=Cc1c[nH]c2ccc(OC)cc12 | 10.5 µM (active) | 16.5 µM (active) | 3.72 µM (active) |  |  | inactive |  |  |  | 9.35 µM (active) |  |  |  |  |  | 
O=C(Nc1cccc(Nc2ncc(Br)c(NCCc3cnc[nH]3)n2)c1)N1CCCC1 |  | 0.93 µM (active) | 0.332 µM (active) | 21.7 µM (active) | 1.05 µM (active) | 13.6 µM (active) | 19.3 µM (active) | 9.35 µM (active) | 18.7 µM (active) | 11.8 µM (active) |  |  | 0.118 µM (active) | 5.9 µM (active) | inactive | 10.5 µM (active)
c1cc(CN2CCCNCCNCCCNCC2)ccc1CN1CCCNCCNCCCNCC1 | inactive |  |  | inactive | inactive |  | inactive | inactive | inactive | inactive | inactive | inactive | inactive | inactive | inactive | 
CCOC(=O)[C@H](CCc1ccccc1)N[C@@H](C)C(=O)N1[C@@H](C(=O)O)C[C@H]2CCC[C@@H]21 | 10.5 µM (active) |  | 1.87 µM (active) | 21.7 µM (active) | 14.8 µM (active) | 4.82 µM (active) | 24.3 µM (active) | 16.6 µM (active) | 14.8 µM (active) | 9.35 µM (active) | 18.7 µM (active) | 3.32 µM (active) | 13.2 µM (active) | 20.9 µM (active) | 18.7 µM (active) | 
CCOC(=O)N1CCN([N+]([O-])=NOc2ccc([N+](=O)[O-])cc2C#N)CC1 |  | 3.7 µM (active) | 10.5 µM (active) | 7.69 µM (active) |  | inactive | 3.06 µM (active) |  |  | 1.18 µM (active) |  | 3.72 µM (active) | 4.18 µM (active) |  |  | 2.96 µM (active)
CC(C)c1cnn2c(NCc3ccccc3)cc(NCCCCCCN)nc12 |  | inactive | 0.662 µM (active) | 24.3 µM (active) |  |  | 27.3 µM (active) |  | 4.69 µM (active) | 5.9 µM (active) | 20.9 µM (active) | 18.7 µM (active) | 18.7 µM (active) |  |  | 
Cc1cc(Nc2ncc3c(n2)N(C)C(=O)N(c2cc(NC(=O)c4cccc(C(F)(F)F)c4)ccc2C)C3)n(C)n1 |  |  | 0.209 µM (active) |  | 0.372 µM (active) | 0.607 µM (active) |  | 0.59 µM (active) | 0.935 µM (active) | 0.372 µM (active) | 0.743 µM (active) | 0.209 µM (active) | 0.935 µM (active) | 0.296 µM (active) | 0.935 µM (active) | inactive
CNC(=O)c1ccc(Nc2cc(Nc3ccccc3S(=O)(=O)C(C)C)c3cc[nH]c3n2)nc1 |  | 2.62 µM (active) | 0.743 µM (active) | 7.69 µM (active) | 1.66 µM (active) | 4.82 µM (active) | 4.85 µM (active) | 9.35 µM (active) | 14.8 µM (active) | 2.35 µM (active) | 1.48 µM (active) | 5.26 µM (active) | 0.0935 µM (active) | 1.05 µM (active) | 18.7 µM (active) | 
